Hit rate of the full screen: of about 310,000 compounds, about 14,000 (4.5%) showed an effect of 50% or more. Effects have a minus sign here. Only a selection was taken, and strong results are over-represented in it overall.
The compounds below were run against human ether-à-go-go-related gene (hERG) potassium channel (human, UniProt Q12809) (assay: primary screen, population patch clamp on CHO cells stably expressing hERG; higher = less effect of the substance).
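Also: peak tail current of the secondary pulse compared with the same well before compound.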

human ether-à-go-go-related gene (hERG) potassium channel, sequence (Q12809 whole entry, looked up): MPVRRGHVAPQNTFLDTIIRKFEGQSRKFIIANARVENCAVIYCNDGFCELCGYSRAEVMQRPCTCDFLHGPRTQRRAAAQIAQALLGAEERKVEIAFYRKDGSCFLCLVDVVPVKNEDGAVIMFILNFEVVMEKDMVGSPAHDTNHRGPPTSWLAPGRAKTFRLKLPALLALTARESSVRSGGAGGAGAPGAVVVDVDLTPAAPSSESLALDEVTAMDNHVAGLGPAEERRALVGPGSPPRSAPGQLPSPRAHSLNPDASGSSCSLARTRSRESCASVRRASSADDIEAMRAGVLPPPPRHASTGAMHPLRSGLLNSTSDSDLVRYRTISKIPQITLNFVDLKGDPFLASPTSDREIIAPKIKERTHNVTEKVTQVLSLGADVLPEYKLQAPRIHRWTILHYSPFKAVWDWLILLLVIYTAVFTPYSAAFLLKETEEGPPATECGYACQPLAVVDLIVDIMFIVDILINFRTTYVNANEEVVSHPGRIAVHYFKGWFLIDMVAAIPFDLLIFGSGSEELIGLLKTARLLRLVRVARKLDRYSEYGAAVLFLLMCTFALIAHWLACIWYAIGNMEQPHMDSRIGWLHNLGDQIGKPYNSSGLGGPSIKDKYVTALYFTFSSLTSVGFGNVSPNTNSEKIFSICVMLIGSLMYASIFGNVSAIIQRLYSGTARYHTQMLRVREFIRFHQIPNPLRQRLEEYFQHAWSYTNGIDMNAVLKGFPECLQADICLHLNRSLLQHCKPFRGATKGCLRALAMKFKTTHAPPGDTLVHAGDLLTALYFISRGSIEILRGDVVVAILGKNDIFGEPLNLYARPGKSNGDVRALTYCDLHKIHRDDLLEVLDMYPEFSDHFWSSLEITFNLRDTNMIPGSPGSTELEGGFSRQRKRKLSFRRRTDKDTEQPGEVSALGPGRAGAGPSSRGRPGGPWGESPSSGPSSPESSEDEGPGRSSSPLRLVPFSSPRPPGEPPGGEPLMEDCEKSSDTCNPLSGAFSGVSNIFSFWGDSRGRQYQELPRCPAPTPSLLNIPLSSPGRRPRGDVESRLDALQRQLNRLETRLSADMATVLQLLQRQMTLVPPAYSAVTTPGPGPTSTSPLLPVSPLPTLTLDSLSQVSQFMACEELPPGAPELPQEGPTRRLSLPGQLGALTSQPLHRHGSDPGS

| SMILES | hERG current change (%, negative = inhibition) at 10uM [%] |
| --- | --- |
| O=C(CN1C(=O)NC2(CCCC2)C1=O)OCc1cc(=O)n2cc(Br)ccc2n1 | 0.0178 |
| O=[N+]([O-])c1cccc(CSC2=NCCN2S(=O)(=O)c2ccccc2)c1 | -6.78 |
| CCOC(=O)C1=C(COC(=O)c2ccc([N+](=O)[O-])o2)NC(=O)NC1C (centres unmarked) | -7.36 |
| C/C(CC(=O)Nc1ccccc1)=N\NC(=O)COc1ccc(C)cc1Br | 2.14 |
| CCCOc1ccc(C(=O)OCCN2CCCCC2)c(O)c1.Cl | -58.7 |
| COc1cc(/C=N/Nc2nc(N3CCCC3)nc(N3CCCC3)n2)ccc1O | -37.7 |
| O=C(Nc1ccc(F)cc1F)c1cncc(Br)c1 | -3.88 |
| Cc1ccc2sc(N(CCCN(C)C)C(=O)c3ccc(S(=O)(=O)N(C)Cc4ccccc4)cc3)nc2c1C.Cl | -20 |
| CN1CCc2c(n(CC(O)CN(CCO)CCO)c3ccccc23)C1=O.Cl (centres unmarked) | 6.94 |
| CCOC(=O)C1CCCCN1Cc1cccc(C(F)(F)F)c1 (centres unmarked) | 6.43 |
| O=C(c1ccc([N+](=O)[O-])cc1)N1CCN(C(=O)c2cccnc2)CC1 | -15.7 |
| C=CCC(=O)N(CC)CC1CCCN(CCc2cccc(F)c2)C1 (centres unmarked) | -54.2 |
| CCO[C@H]1OC(C(=O)Nc2ccccc2)=C[C@@H](C2CC2)[C@@H]1CCCO | 1.16 |
| O=C(CSc1nnc2c(n1)[nH]c1ccc(F)cc12)N1CCOCC1 | 5.63 |
| CCCN1C2CCCC1CC(NC(=O)NC1CCCCC1)C2 (centres unmarked) | -12.4 |
| O=C(c1cccs1)N1CCC(c2nc3ccccc3s2)CC1 | -57.2 |
| O=C1S/C(=C\c2ccc(Cl)cc2)C(=O)N1CCn1cnnn1 | -0.978 |
| C=C1C(=O)O[C@@H]2C[C@@H](C)[C@H]3C=CC(=O)[C@]3(O)C[C@@H]12 | 19.3 |
| CCn1c(CSc2nc3ccccc3s2)nnc1SCC(=O)c1ccc2c(c1)OCCO2 | -10.5 |
| COc1ccc(O)c2c(=O)c3c(OC)cc4c(c3oc12)C1C=COC1O4 (centres unmarked) | 4.03 |
| CNS(=O)(=O)c1ccc(OC)c(-c2nnc3c4ccccc4c(C)nn23)c1.Cl | 7.8 |
| COc1ccc(C2(O)CN(c3ccc(C)cc3)C3=[N+]2CCCC3)cc1.[Br-] (centres unmarked) | -37.5 |

| SMILES | hERG current change (%, negative = inhibition) at 10uM [%] |
| --- | --- |
| O=C(CN1CCN(C(C(=O)Nc2ccc(F)cc2)c2ccccc2)CC1)NC1CC1 (centres unmarked) | -27.8 |
| CC(C)Oc1ccc(C(=O)N2CCN(C(=O)c3ccco3)CC2)cc1 | -29.6 |
| COc1ccc(CCNc2ncnc3c2nnn3Cc2ccccc2)cc1 | 13 |
| Cn1c(=O)c2c(n(Cc3ccccc3)c1=O)NC(=O)C2CC(=O)O (centres unmarked) | 12.6 |
| COC(=O)c1ccc(NC(=O)CSc2nc(=O)cc(N)n2-c2ccccc2)cc1 | 12.8 |
| COc1ccccc1CN1CCC(n2nccc2NC(=O)CCc2ccccc2)CC1 | -23.9 |
| COc1ccc(C(=O)c2sc3nc(-c4ccccc4)ccc3c2N)cc1OC | 18.1 |
| CCOC(=O)N1CCN(CCC(=O)Nc2ccc(OC)cc2)CC1 | -1.76 |
| Cc1ccc(-n2nnnc2SCc2ccc(C(=O)O)cc2)cc1C | -70.7 |
| O=c1nc2ccccc2c2n1CC(CN1CCN(c3cccc(Cl)c3)CC1)N2 (centres unmarked) | -63.3 |
| COc1ccc(CCNC(=O)C2CCN(C(=O)c3ccc(Cl)cc3)CC2)cc1OC | 2.77 |
| CN1CCN(C2Cc3cc(Cl)ccc3Sc3cc(F)ccc32)CC1.CS(=O)(=O)O (centres unmarked) | -38.2 |
| Cc1ccc(-c2nn(-c3ccc(F)cc3)cc2C(=O)N2CCN(C3CCS(=O)(=O)C3)CC2)cc1 (centres unmarked) | -61.6 |
| O=C(c1ccc(Br)cc1)N1CCC(C(=O)N2CCN(c3ccccc3)CC2)CC1 | -68.5 |
| CCC(/C=C1\Sc2ccc(OC)cc2N1CCO)=C\c1sc2ccc(OC)cc2[n+]1CCO.[Cl-] | -72.9 |
| Cc1ccc(C)c(S(=O)(=O)N2CCN(C(=O)c3ccc(N4CCCC4)c([N+](=O)[O-])c3)CC2)c1 | -9.46 |
| CCOC(=O)N1CCN(C(=O)COc2ccc(Br)cc2)CC1 | -39.1 |
| CCOCCCN1C(=O)C(=O)N(CC(=O)N2c3ccccc3NC(=O)CC2C)C1=O (centres unmarked) | 17.2 |
| COc1ccccc1CNC(=O)C(NC(=O)C1CCCCC1)C(C)C (centres unmarked) | 1.84 |
| CC(=O)Nc1ccc(NS(=O)(=O)c2ccccc2)cc1 | 17.1 |
| Cc1cc(C(=O)N(C)CC2CCCN(CCc3ccc(F)cc3)C2)c(C)o1 (centres unmarked) | -75.7 |
| COc1ccc(-c2nn(-c3ccccc3C)cc2CNC(C)c2cn(C)nc2C)cc1F (centres unmarked) | -1.99 |
